The supplement of paper PMC6555819

Key:
Assay in all cases: PBM binding z-score (relative to random genomic background probes); higher = stronger binding; sequences stand for … in GC…GCGATTGACAGCGTAGAATGAAGG
[1] = system: FXR:RXRa (NR concentration 270 nM, RXRa partner concentration 90 nM)
In short: (§1)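 Binding buffer was PBS pH 7.4 with 2% milk, 0.02% Triton X-100, 1 mM DTT, 0.2 mg/mL BSA and 0.4 mg/ml salmon testes DNA. In it, ligand-free nuclear receptor dimers were incubated 1 h on custom Agilent 4×180K protein-binding microarrays carrying double-stranded probes. Antibodies against each partner (one per run) detected binding, and z-scores were calculated against random background probes after regression normalization of scanned fluorescence.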

[2] = system: LXRa:RXRa (NR concentration 270 nM, RXRa partner concentration 90 nM)
In short: as §1

[3] = system: LXRa homodimer (NR concentration 270 nM)
In short: as §1

[4] = system: LXRb:RXRa (NR concentration 270 nM, RXRa partner concentration 90 nM)
In short: as §1

[5] = system: LXRb homodimer (NR concentration 270 nM)
In short: as §1

[6] = system: PPARa:RXRa (NR concentration 270 nM, RXRa partner concentration 90 nM)
In short: as §1

[7] = system: PPARg:RXRa (NR concentration 180 nM, RXRa partner concentration 90 nM)
In short: as §1

[8] = system: PPARg:RXRa 270nM:90nM, anti-RXR (NR concentration 270 nM, RXRa partner concentration 90 nM)
In short: as §1

[9] = system: PPARg:RXRa 30nM:10nM, anti-RXR (NR concentration 30 nM, RXRa partner concentration 10 nM)
In short: as §1

[10] = system: PPARg:RXRa 90nM:30nM, anti-RXR (NR concentration 90 nM, RXRa partner concentration 30 nM)
In short: as §1

[11] = system: PPARg:RXRa DBDmut IVT, anti-RXR (DBD mutation: RXRa K156A/R161A, NR concentration 270 nM, RXRa partner concentration 90 nM)
In short: as §1

[12] = system: PPARg:RXRa IVT, anti-PPARg (NR concentration 270 nM, RXRa partner concentration 90 nM)
In short: as §1

[13] = system: PPARg DBDmut:RXRa IVT, anti-PPARg (DBD mutation: PPARg1 K132A/R137A, NR concentration 270 nM, RXRa partner concentration 90 nM)
In short: as §1

[14] = system: PPARg DBDmut IVT, anti-PPARg (DBD mutation: PPARg1 K132A/R137A, NR concentration 270 nM)
In short: as §1

[15] = system: PPARg homodimer (NR concentration 180 nM)
In short: as §1

[16] = system: PXR:RXRa (NR concentration 270 nM, RXRa partner concentration 90 nM)
In short: as §1

[17] = system: PXR homodimer (NR concentration 270 nM)
In short: as §1

[18] = system: RARa:RXR (NR concentration 270 nM, RXRa partner concentration 90 nM)
In short: as §1

[19] = system: RARa homodimer (NR concentration 270 nM)
In short: as §1

[20] = system: RARb:RXRa (NR concentration 270 nM, RXRa partner concentration 90 nM)
In short: as §1

TCGATTAGGTTAGGGGCATTCAGAATGGCGTCGA
PBM binding z-score [1]: 0.719
PBM binding z-score [2]: 0.542
PBM binding z-score [3]: 0.0424
PBM binding z-score [4]: 1.5
PBM binding z-score [5]: 0.612
PBM binding z-score [6]: 1.46
PBM binding z-score [7]: 0.358
PBM binding z-score [8]: 2.01
PBM binding z-score [9]: 2.41
PBM binding z-score [10]: 2.22
PBM binding z-score [11]: 1.99
PBM binding z-score [12]: 0.798
PBM binding z-score [13]: -0.691
PBM binding z-score [14]: 0.33
PBM binding z-score [15]: 1.07
PBM binding z-score [16]: 0.603
PBM binding z-score [17]: 0.447
PBM binding z-score [18]: 0.692
PBM binding z-score [19]: 0.352
PBM binding z-score [20]: 1.57

TCTTGTAGATCAATAGAGGTTAGGAAAGTGCGCT
PBM binding z-score [1]: 1.24
PBM binding z-score [2]: 1.49
PBM binding z-score [3]: 0.276
PBM binding z-score [4]: 0.914
PBM binding z-score [5]: 0.11
PBM binding z-score [6]: 1.62
PBM binding z-score [7]: 0.163
PBM binding z-score [8]: 2.04
PBM binding z-score [9]: 3.13
PBM binding z-score [10]: 2.57
PBM binding z-score [11]: 2
PBM binding z-score [12]: 0.75
PBM binding z-score [13]: 0.694
PBM binding z-score [14]: 0.358
PBM binding z-score [15]: 0.823
PBM binding z-score [16]: 2.06
PBM binding z-score [17]: 0.156
PBM binding z-score [18]: 1.41
PBM binding z-score [19]: 0.518
PBM binding z-score [20]: 0.535

ACTAGCAGGCCAAGCTTGGGTCACTCAAACAAAG
PBM binding z-score [1]: -0.0796
PBM binding z-score [2]: 0.111
PBM binding z-score [3]: -0.692
PBM binding z-score [4]: 0.455
PBM binding z-score [5]: -0.932
PBM binding z-score [6]: 1.22
PBM binding z-score [7]: 0.00964
PBM binding z-score [8]: 0.21
PBM binding z-score [9]: -0.684
PBM binding z-score [10]: -0.194
PBM binding z-score [11]: 1.14
PBM binding z-score [12]: 0.724
PBM binding z-score [13]: -0.775
PBM binding z-score [14]: -0.566
PBM binding z-score [15]: 0.296
PBM binding z-score [16]: 0.742
PBM binding z-score [17]: -0.908
PBM binding z-score [18]: 1.66
PBM binding z-score [19]: -1.21
PBM binding z-score [20]: 1.77

ATAACAAGGTGATCGTGAGGTCGTTGATACTAAC
PBM binding z-score [1]: 1.71
PBM binding z-score [2]: 1.19
PBM binding z-score [3]: 0.521
PBM binding z-score [4]: 1.1
PBM binding z-score [5]: 0.521
PBM binding z-score [6]: 1.89
PBM binding z-score [7]: 0.967
PBM binding z-score [8]: 0.692
PBM binding z-score [9]: 0.235
PBM binding z-score [10]: 0.705
PBM binding z-score [11]: 1.16
PBM binding z-score [12]: 1.89
PBM binding z-score [13]: 1.52
PBM binding z-score [14]: 0.304
PBM binding z-score [15]: 0.85
PBM binding z-score [16]: 3.06
PBM binding z-score [17]: 1.63
PBM binding z-score [18]: 2.01
PBM binding z-score [19]: 0.293
PBM binding z-score [20]: 1.51

TCTATTAGTTGTTTAGGGCAACCGAAACAGCGGA
PBM binding z-score [1]: 0.479
PBM binding z-score [2]: 0.468
PBM binding z-score [3]: 0.25
PBM binding z-score [4]: 0.727
PBM binding z-score [5]: 1.15
PBM binding z-score [6]: 0.938
PBM binding z-score [7]: -0.0257
PBM binding z-score [8]: 2.1
PBM binding z-score [9]: 3.88
PBM binding z-score [10]: 2.99
PBM binding z-score [11]: 1.98
PBM binding z-score [12]: 1.19
PBM binding z-score [13]: 1.27
PBM binding z-score [14]: 0.951
PBM binding z-score [15]: 0.794
PBM binding z-score [16]: 0.621
PBM binding z-score [17]: 0.33
PBM binding z-score [18]: 0.698
PBM binding z-score [19]: 1.2
PBM binding z-score [20]: 1.13

CCTTACGGGTCACTGACAGGTTACAGCATTTGGA
PBM binding z-score [1]: 5.61
PBM binding z-score [2]: 3.93
PBM binding z-score [3]: 0.335
PBM binding z-score [4]: 3.43
PBM binding z-score [5]: -0.275
PBM binding z-score [6]: 5.01
PBM binding z-score [7]: 4.41
PBM binding z-score [8]: 4.6
PBM binding z-score [9]: 1.49
PBM binding z-score [10]: 3.28
PBM binding z-score [11]: 3.39
PBM binding z-score [12]: 4.02
PBM binding z-score [13]: 0.114
PBM binding z-score [14]: -0.264
PBM binding z-score [15]: 2.85
PBM binding z-score [16]: 3.59
PBM binding z-score [17]: 0.0317
PBM binding z-score [18]: 4.5
PBM binding z-score [19]: 0.367
PBM binding z-score [20]: 4.06

CCTAGTTGGTCAAGGTCAAACACGCTATAGGTAC
PBM binding z-score [1]: 5.04
PBM binding z-score [2]: 4.62
PBM binding z-score [3]: 3.57
PBM binding z-score [4]: 4.52
PBM binding z-score [5]: 1.24
PBM binding z-score [6]: 4.81
PBM binding z-score [7]: 3.13
PBM binding z-score [8]: 3.93
PBM binding z-score [9]: 1.16
PBM binding z-score [10]: 3.04
PBM binding z-score [11]: 2.18
PBM binding z-score [12]: 3.37
PBM binding z-score [13]: 0.444
PBM binding z-score [14]: 1.42
PBM binding z-score [15]: 3.34
PBM binding z-score [16]: 4.48
PBM binding z-score [17]: 3.25
PBM binding z-score [18]: 4.41
PBM binding z-score [19]: 2.79
PBM binding z-score [20]: 4.19
